PubChem BioAssay (NCI)
Where “and” joins values, the source holds several entries; their conditions need not be identical. Equal values may be shown once. This is part of a sample that, as a whole, favours compounds with a hit. Of some 79,000 tested, about 15% had one in any assay. Values without a mark were called inactive. Calls of active or inactive are those of the source. Cut-off read from the data, not from the text of the source: active = growth inhibition above about 70%; inactive = the rest.

Columns and labels:
[1] = NCI Yeast Anticancer Drug Screen. Data for the rad50 strain (AID 155);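 note: 0% = growth of vehicle-only cultures of the same strain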; details: S. cerevisiae rad50 strain growth inhibition, stronger effect = higher value
Procedure, shortened: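 Relative growth inhibition (compound vs vehicle) was measured in yeast with a defined repair-gene alteration.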

[2] = NCI Yeast Anticancer Drug Screen. Data for the mec2-1 strain (AID 157); details: S. cerevisiae mec2-1 strain, stronger effect = higher value
Procedure, shortened: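 mec2-1 yeast strain, carrying an alteration in DNA damage repair or cell cycle control, was exposed to compounds; growth inhibition was measured relative to vehicle-treated controls.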

[3] = NCI Yeast Anticancer Drug Screen. Data for the sgs1 mgt1 strain (AID 161);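 note: 0% = growth of cultures given vehicle only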; details: S. cerevisiae sgs1 mgt1 strain, stronger effect = higher value
Procedure, shortened: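 Percent growth inhibition was derived by comparing compound-exposed mutant yeast with vehicle-exposed cultures. The strain carries alterations in DNA damage repair.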

[4] = NCI Yeast Anticancer Drug Screen. Data for the cln2 rad14 strain (AID 165);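 note: 0% = growth equal to vehicle treated cultures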; details: S. cerevisiae cln2 rad14 strain, stronger effect = higher value
Procedure, shortened: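 Yeast carrying cln2 and rad14 alterations (cell cycle control and DNA damage repair) were exposed to compounds. Growth inhibition was measured against vehicle-treated controls.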

[5] = NCI Yeast Anticancer Drug Screen. Data for the bub3 strain (AID 167); details: S. cerevisiae bub3 mutant strain, stronger effect = higher value
Procedure, shortened: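 Screening used yeast with an engineered genetic alteration affecting cell cycle control. Compound-exposed cultures were compared with vehicle cultures, and reduced growth was taken as inhibition.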

[6] = NCI Yeast Anticancer Drug Screen. Data for the mlh1 rad18 strain (AID 175); details: S. cerevisiae mlh1 rad18 strain growth inhibition, stronger effect = higher value
Procedure, shortened: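 Growth inhibition of the yeast strain was measured after compound exposure and expressed relative to vehicle-treated controls. The strain carries defined defects in DNA damage repair.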

[7] = at 5.0 µM (retest, dose inferred, filed as 0.5)
[8] = at 50.0 µM (retest, dose inferred, filed as 5.0)

Row | Structure (SMILES) | growth inhibition [1, 7] | growth inhibition [1, 8] | growth inhibition ([1]; at 50.0 µM) | growth inhibition [2, 7] | growth inhibition [2, 8] | growth inhibition ([2]; at 50.0 µM) | growth inhibition [3, 7] | growth inhibition [3, 8] | growth inhibition ([3]; at 50.0 µM) | growth inhibition [4, 7] | growth inhibition [4, 8] | growth inhibition ([4]; at 50.0 µM) | growth inhibition [5, 7] | growth inhibition [5, 8] | growth inhibition ([5]; at 50.0 µM) | growth inhibition [6, 7] | growth inhibition [6, 8] | growth inhibition ([6]; at 50.0 µM)
1 | c1ccc2c(c1)[nH]c1c2cc[n+]2cc3c(cc12)CCCC3 | 30% and 19% | 79% (active) and 97% (active) | 89.2% (active) and 91.5% (active) | 51% and 19% | 85% (active) and 97% (active) | 89.6% (active) and 91.6% (active) | 45% and 26% | 97% (active) and 98% (active) | 91.9% (active) | 55% and 26% | 97% (active) and 89% (active) | 83.2% (active) | 68% and 33% | 96% (active) and 98% (active) | 91.3% (active) | 29% and 27% | 89% (active) and 98% (active) | 88.7% (active) and 86.2% (active)
2 | Cl[C](Cl)(Cl)[Hg][c]1ccccc1 | 99% (active) | 99% (active) | 88% (active) | 100% (active) | 99% (active) | 93.8% (active) | 100% (active) | 99% (active) | 92.7% (active) | 99% (active) | 99% (active) | 91.7% (active) | 99% (active) | 99% (active) | 91.8% (active) | 99% (active) | 99% (active) | 91.5% (active)
3 | [Br][Cd][Br].c1ccc([PH+](c2ccccc2)c2ccccc2)cc1.c1ccc([PH+](c2ccccc2)c2ccccc2)cc1 | 29% | 95% (active) | 97.5% (active) | 20% | 84% (active) | 89.5% (active) | 18% | 55% | 94.9% (active) | 4% | 89% (active) | 92.4% (active) | 21% | 93% (active) | 92.5% (active) | 18% | 92% (active) | 94.7% (active)
4 | Nc1ccc(Cc2ccc(N)c(Cl)c2)cc1Cl | -6% | 90% (active) | 78% (active) | -8% | 78% (active) | 95.1% (active) | -1% | 92% (active) | 95.2% (active) | -10% | 91% (active) | 75.8% (active) | 0% | 93% (active) | 96.8% (active) | -3% | 97% (active) | 97.2% (active)
5 | CC(=O)C(CN(C(C)C)C(C)C)C(c1ccccc1)c1c(O)c2ccccc2oc1=O (centres undefined) | 17% | 17% | 72% (active) | 11% | 11% | 47.4% | 8% | 8% | 58.7% | -3% | -3% | 58% | 13% | 13% | 70.3% (active) | 12% | 12% | 70.1% (active)
6 | CCN1/C(=C\c2ccc3cc(C)ccc3[n+]2CC)[Se]c2ccccc21 | 98% (active) | 98% (active) | 99.2% (active) | 100% (active) | 100% (active) | 99.4% (active) | 95% (active) | 99% (active) | 99.5% (active) | 98% (active) | 94% (active) | 99.5% (active) | 95% (active) | 99% (active) | 97% (active) | 99% (active) | 99% (active) | 99.5% (active)
7 | CC12CCC(C)(c3cc(O)c(O)cc31)c1cc(O)c(O)cc12 | -4% | 4% | 52.3% | -1% | -1% | 31.4% | -1% | 4% | 37% | 2% | 19% | 57.5% | 4% | 33% | 43.9% | -1% | 22% | 70.1% (active)
8 | [C-]#[O+].[C-]#[O+].[C-]#[O+].[Cl-].[Ru+2].c1ccc([PH+](CC[PH+](c2ccccc2)c2ccccc2)CC[PH+](c2ccccc2)c2ccccc2)cc1 | 50% | 98% (active) | 91% (active) | 45% | 99% (active) | 92.8% (active) | 55% | 99% (active) | 93.1% (active) | 36% | 97% (active) | 92.2% (active) | 50% | 98% (active) | 92.4% (active) | 56% | 97% (active) | 91.1% (active)
